HPGD block – blocks human HPGD enzyme activity; P15428; purified HPGD, NADH fluorescence kinetic, PGE2 substrate; Potency, µM, inactives show at the highest dose activity change, negative = inhibition, usual class: inhibitors; AID 894; 150,000 tested, 4.3% active; active = well fitted inhibition curve with a large enough effect, not every such curve was filed as active; inconclusive = small, poorly fitted or top-dose-only effect, or another doubt; inactive = no such curve, though single readings can be large or run the other way; also: potency is read from the fitted curve at half-maximal effect; % is scaled to controls: 0 for no effect and ±100 for the full control effect
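20 nM HPGD preincubated 15 min at room temperature with compound in 50 mM Tris-HCl pH 8, 0.01% Tween 20. Started with 1 mM NAD+ and 30 uM prostaglandin E2; NADH fluorescence (360/450 nm) read 5 times over 30-s intervals, last minus first.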
GoLoco inh red – inhibitors of human Gai1-RGS12 GoLoco interaction (red fluorophore); Gai1:RGS12 GoLoco peptide FP, rhodamine, 10 min; Potency, µM (titrated, usually from 61.6 µM), without a hit: top-dose activity, negative = inhibition, usual class: inhibitors; 230,000 tested, 0.44% active; active = well fitted inhibition curve with a large enough effect, not every such curve was filed as active; inactive = no such curve, though single readings can be large or run the other way; also: potency is read from the fitted curve at half-maximal effect; % is scaled to controls: 0 for no effect and ±100 for the full control effect; nearly all actives have a fitted effect of over 30% in size
Target sequence (P63096 whole entry, looked up): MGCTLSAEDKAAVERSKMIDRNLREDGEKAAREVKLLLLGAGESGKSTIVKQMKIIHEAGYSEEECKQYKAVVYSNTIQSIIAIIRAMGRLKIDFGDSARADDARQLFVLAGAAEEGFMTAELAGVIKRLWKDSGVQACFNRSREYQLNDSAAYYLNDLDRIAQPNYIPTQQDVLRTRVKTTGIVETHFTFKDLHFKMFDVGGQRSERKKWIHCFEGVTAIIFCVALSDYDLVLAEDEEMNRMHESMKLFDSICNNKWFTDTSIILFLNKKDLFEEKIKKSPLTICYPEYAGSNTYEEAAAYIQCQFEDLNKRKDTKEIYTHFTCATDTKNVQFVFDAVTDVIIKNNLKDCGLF
PNC assembly inh – inhibitors of perinucleolar compartment assembly; activity change (PNC), negative = inhibition, % at 10 µM; AID 2417; 140,000 tested, 3.1% active; PC3M PTB-GFP, PNC prevalence imaging, 16 h; hits give low values;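 active = readout at or below -70, meaning at least 70% loss of cells showing the perinucleolar compartment, a nuclear body marking cancer cells; inconclusive = readout between -30 and a set limit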;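 also: plate controls were DMSO wells for no effect and camptothecin positive control wells for full effect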
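PC3M cells stably expressing PTB-GFP, 750–1000 cells/well, treated 16 h at 37 °C with compound (23 nl of library stock), in duplicate. After paraformaldehyde fixation and Hoechst stain, imaged at 20x; PNC prevalence scored by image analysis.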
HTT cytoprotect – protects HTT-Q103 PC12 cells, measured by ATP. PC12 HTT-Q103 induced, cytoprotection, ATP luminescence, 40 h. Potency, µM (highest dose often 56.4 µM), inactives show cytoprotection (ATP increase), usual class: activators. 230,000 tested, 0.14% active. AID 1471; also: potency is read from the fitted curve at half-maximal effect; % of control where 0% means no effect; nearly all actives have a fitted effect of over 45% in size
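Rat PC12, Q103 Htt exon1-GFP fusion, ecdysone promoter; tebufenozide inducer 100 nM final; compound titration; qHTS, 1500 cells/well; ATPlite luminescent read.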
ALDH1A1 block – blocks purified human ALDH1A1 activity. Purified ALDH1A1, NADH fluorescence, propionaldehyde substrate. Potency, µM (top dose mostly 75.3 µM), for inactives: at the highest dose activity, negative = inhibition, most hits filed as inhibitors. 220,000 tested, 7.3% active. AID 1030; active = well fitted inhibition curve with a large enough effect, not every such curve was filed as active; inconclusive = small, poorly fitted or top-dose-only effect, or another doubt; inactive = no such curve, though single readings can be large or run the other way;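 also: potency is read from the fitted curve at half-maximal effect; plate controls were no enzyme wells and a reference inhibitor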
Target sequence (P00352 whole entry, looked up): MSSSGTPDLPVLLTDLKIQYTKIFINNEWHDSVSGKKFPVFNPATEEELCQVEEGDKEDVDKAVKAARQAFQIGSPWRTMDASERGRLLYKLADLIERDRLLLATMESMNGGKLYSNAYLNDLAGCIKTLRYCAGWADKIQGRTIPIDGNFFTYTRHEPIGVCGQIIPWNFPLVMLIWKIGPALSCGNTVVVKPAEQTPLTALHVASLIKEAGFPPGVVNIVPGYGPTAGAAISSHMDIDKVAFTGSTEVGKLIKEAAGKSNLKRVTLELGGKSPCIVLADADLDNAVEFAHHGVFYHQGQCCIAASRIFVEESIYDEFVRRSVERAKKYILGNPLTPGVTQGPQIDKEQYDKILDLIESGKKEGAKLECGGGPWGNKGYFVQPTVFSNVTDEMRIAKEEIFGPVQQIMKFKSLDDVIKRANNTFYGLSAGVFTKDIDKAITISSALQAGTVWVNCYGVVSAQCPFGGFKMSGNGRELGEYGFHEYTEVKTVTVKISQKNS
HTT aggregate – reduces HttQ103-GFP aggregates in PC12 cells; 220,000 tested, 1.1% active; Potency, µM (highest dose often 46.1 µM), for inactives: top-dose activity change, negative = inhibition, most hits filed as inhibitors; PC12 HttQ103-GFP aggregates, Acumen cytometry, 40 h; also: potency is read from the fitted curve at half-maximal effect; % is scaled to controls: 0 for no effect and ±100 for the full control effect; nearly all actives have a fitted effect of over 60% in size
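Multiplexed with ATP-based cell death, this channel scores GFP aggregates in PC12 cells expressing inducible HTTex1-Q103-GFP. Induction used 100 nM tebufenozide; compounds were tested in concentration series.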
The depositor's hits bear a star; ? = inconclusive; / = no result given; [ ] = another dose, or the depositor's remark. In the library only some 11% were active in any assay of this set; here they are far more common. Unless noted, calls follow the shape of the dose curve; as a rule, active = well fitted curve in the direction sought with a large enough effect; inconclusive = small, poorly fitted or top-dose-only effect, or another doubt; inactive = no such curve, though single readings can be large; an effect the other way counts as inactive or inconclusive.

SMILES | HPGD block | GoLoco inh red | PNC assembly inh | HTT cytoprotect | ALDH1A1 block | HTT aggregate
COc1cc2ncnc(NCc3ccccc3)c2cc1OC | ? | 3.8% | -28.5 | 7.8%[10 µM] | -13.8% | ?
CCC#CCOCC(=O)Nc1ccccc1 | -11.6% | 2.4% | / | -51.9% | ? | /
O=C1COc2ccc(C(=O)CCl)cc2N1 | / | 2.0% | / | 7.4%[10 µM] | 0.112µM* | -7.9%[9.22 µM]
CC(=O)C1C(=O)c2c(cccc2[N+](=O)[O-])C1=Nc1ccc(S(N)(=O)=O)cc1 (stereo not drawn) | / | 11.8% | / | 5.6%[10 µM] | 22.4µM* | -6.0%[9.22 µM]
Cc1ccc(S(=O)(=O)N2CCN(S(=O)(=O)N3CCOCC3)CC2)cc1C | -11.0% | -11.8% | -28.7 | -8.6% | 8.5% | -1.6%
COC(=O)CSC1=C(C#N)C(c2ccc(Cl)cc2)C(C(=O)OC)C(=O)N1 (stereo not drawn) | / | / | 41.6 | 3.1% | -7.5% | 6.3%
Cc1ccc(-n2c(SCC(=O)NCc3ccco3)nc3nc4c(cc3c2=O)COC(C)(C)C4)cc1 | / | / | 10.3 | 4.7% | 0.794µM* | -30.5%
COc1cc([N+](=O)[O-])c2ncsc2c1 | -4.3% | 12.2% | -6.7 | / | -6.2% | 5.8%
COCCNC(=O)/C(C#N)=C/c1cc(C)n(-c2ccc(C)cc2)c1C | / | 0.2% | / | -12.1%[10 µM] | 5.62µM* | 6.6%[9.22 µM]
O=C1/C(=C/c2cccnc2)Oc2cc(OS(=O)(=O)c3ccccc3)ccc21 | ? | 8.5% | -15.6 | -8.5% | 3.16µM* | -25.5%
S=c1[nH]nc(-c2ccco2)n1C1CCCCC1 | ? | -0.2% | -84.7* | -1.6%[10 µM] | ? | 26.4%
NC(=S)NNc1cc(Cl)cc(Cl)c1 | -14.4% | 0.0% | -9.1 | ? | 2µM* | 19.4%
Cc1ccc(SCCNC(=O)c2ccccc2C)cc1 | 15.8µM* | -1.9% | 16.4 | 0.3% | 4.7% | 8.1%
O=C(O)C(F)(F)C(F)(F)C(F)(F)C(F)(F)C(=O)O | -10.7% | -9.4%[14.2 µM] | / | 0.4%[10 µM] | 17.3%[13.5 µM] | /
COc1ccc(-n2c(=S)[nH]c3ccccc32)cc1 | 22.4µM* | 107.1% | -0.3 | -16.9% | 31.6µM* | -8.0%[9.22 µM]
c1ccc([C@H](c2cccc3c2ccc2ccccc23)[C@H](c2ccccc2)c2cccc3c2ccc2ccccc23)cc1 | / | / | / | -4.7%[10 µM] | / | /
Cc1ccccc1-n1nnnc1-c1ccccc1 | -12.8% | -6.9% | 16.9 | -5.8% | 4.47µM* | -19.7%
COc1cc(/C=c2\sc3nc(=O)c(-c4ccccc4)nn3c2=O)ccc1OCCC(C)C | -9.7% | 29.6% | 7.2 | -8.4%[10 µM] | ? | -14.7%
COC[C@@H](O)[C@@H](OC)[C@H](OC)[C@H](Cc1c(OC)cc(OC)cc1OC)OC | -6.5% | -5.2% | / | 20.6% | -3.2% | /
CC1=C(C(=O)OCC(C)C)C(c2ccccc2Cl)NC(=O)N1C (stereo not drawn) | -17.2% | 0.9% | 13.2 | -9.1% | 20µM* | ?
CC(C)(C)n1nnnc1C(c1ccncc1)N1CCN(C2CCCCC2)CC1 (stereo not drawn) | -4.5% | 3.4% | 7.9 | -15.2% | 5.1% | 2.7%
O=C1c2ccccc2C(=O)N1/N=C/c1ccc(Oc2ccc([N+](=O)[O-])cn2)cc1 | / | 7.3% | / | 12.3% | 1.4% | 24.6%
Clc1ccc(-c2nnc3n2CCCCC3)cc1 | 15.8µM* | 2.2% | ? | ? | -0.8% | ?
COC(=O)c1c(-c2ccc(C)cc2)csc1NC(=O)Cc1ccc(OC)c(OC)c1 | ? | 18.8% | -29.3 | -14.6% | ? | ?
O=C(CN1CCCCC1)Nc1ccccc1NC(=O)CN1CCCCC1 | -2.2% | 4.2% | ? | 24.1%[10 µM] | 1.4% | 17.1%
SMILES | HPGD block | GoLoco inh red | PNC assembly inh | HTT cytoprotect | ALDH1A1 block | HTT aggregate
O=C(/C=C/c1cccs1)c1ccc(Br)cc1 | -28.5% | 11.6% | 0.6 | -10.9% | 1.9% | 3.1%
Fc1cccc(NC(=S)NCc2ccccc2Cl)c1 | / | 1.5% | / | 12.6%[10 µM] | ? | 1.6%[9.22 µM]
CN(C)c1ccc(C=Nc2ccccc2)cc1 | -16.3% | -7.8% | -11.7 | -1.7% | 0.891µM* | 6.6%
c1ccc(CN2CCN(C(c3ccccc3)c3nnnn3Cc3ccccc3)CC2)cc1 (stereo not drawn) | -9.0% | 11.0% | 25.0 | 9.5%[1.9 µM] | -12.8% | -13.4%
COc1cc(/C=C(\NC(C)=O)C(=O)Nc2cccc(O)c2)ccc1OC(C)=O | -12.9% | -3.0% | ? | / | 0.0891µM* | -14.5%
C=CCn1cccc(C(=O)Nc2ccc(OCC)cc2)c1=O | / | -2.1% | / | 2.8%[10 µM] | -2.6% | -11.3%
Cc1oc(-c2ccccc2Cl)nc1CSc1nc2c(c(=O)[nH]1)CCC2 | 2.82µM* | -2.6% | 19.4 | / | -8.2% | 14.4%
CN1/C(=C\C=N\NC(=O)c2ccccc2Br)C(C)(C)c2ccccc21 | -29.9% | 203.7% | -8.9 | -1.4%[10 µM] | 28.2µM* | 11.2µM*
CCOC(=O)c1c(/N=C/C2=C(O)CCCC2=O)sc2c1CCCC2 | / | 16.0% | / | -9.1%[10 µM] | / | 25.8%[9.22 µM]
Cn1cccc1C(=O)N1CCC2(CC1)CN(Cc1ccc(C#N)cc1)C2 | -3.6% | 5.3% | / | -2.8% | -8.8% | /
C/C=C/Cn1c(SCCCc2ccccc2)nc2c1c(=O)[nH]c(=O)n2C | -14.2% | -2.1% | -119.3* | -10.4% | ? | 1.9%
COc1ccc(CCNC(=O)CSc2n[nH]c(C)c2[N+](=O)[O-])cc1OC | / | -4.6% | / | ? | 28.2µM* | -11.4%
CC1CCc2c(sc(N)c2C(N)=O)C1 (stereo not drawn) | ? | 3.9% | 7.6 | 3.7% | 12.6µM* | -20.0%
CCCS(=O)(=O)Nc1ccc(-c2ccc3nnc(C)n3n2)cc1 | / | -11.6% | / | 19.8% | -10.5% | 20.5%
Cc1ccc(N2C(=O)C3C4C=CC(CNC(=S)Nc5ccc(Cl)cc5)(O4)C3C2=O)cc1 (stereo not drawn) | ? | -30.4% | ? | 13.9%[10 µM] | 0.316µM* | -7.4%
CCOC(=O)c1ccc(-n2c(CN3CCN(CC)CC3)nc3ccc([N+](=O)[O-])cc3c2=O)cc1 | / | 5.7% | / | 11.9% | ? | 10.1%
OCC1OC(n2cnc3c(Cl)ncnc32)C(O)C1O (stereo not drawn) | -2.9% | -1.6% | / | / | 3.3% | /
O=C(Nc1cccnc1)c1cnc2ccccc2n1 | / | / | -87.7* | -3.7% | 11.4% | -17.7%
O=C(CN1C(=O)C2C3CCC(C3)C2C1=O)NCc1ccco1 (stereo not drawn) | / | 13.3% | / | -10.4%[10 µM] | 0.1% | 2.3%[9.22 µM]
O=C(Nc1nnc(COc2ccc(Cl)cc2)s1)c1cccs1 | 25.1µM* | -6.5% | 14.0 | -0.8%[10 µM] | 10µM* | 11.3%
C=CCN1C(=O)/C(=C/c2ccc(O)c(OC)c2)S/C1=N/c1nccs1 | -16.7% | 158.7% | -5.5 | / | 1µM* | -26.6%
CCCc1cn(S(=O)(=O)c2ccc(OC)cc2OC)nc1N | -4.7% | 7.3% | -16.6 | 2.9%[10 µM] | 4.0% | 3.0%
Cc1ccccc1NC(=O)CSc1[nH]c(=O)cc(C)c1C#N | -17.4% | -25.2% | -2.6 | 12.1% | -0.6% | -23.4%
